IP6K1 inh = Primary qHTS assay for small molecule inhibitors of Inositol hexaphosphate kinase 1 (IP6K1) | Inositol hexakisphosphate kinase 1 (Homo sapiens), Q92551 | IP6K1 kinase, ADP-Glo luminescence, 2 h; hits give low values | activity change, % (series mostly up to about 58 µM) | hit rate 0.81% among 140,000; in the data active = activity change below about -25%; note: % is set by controls: 0 for no effect and ±100 for the full control effect
Target sequence (Q92551 whole entry, looked up): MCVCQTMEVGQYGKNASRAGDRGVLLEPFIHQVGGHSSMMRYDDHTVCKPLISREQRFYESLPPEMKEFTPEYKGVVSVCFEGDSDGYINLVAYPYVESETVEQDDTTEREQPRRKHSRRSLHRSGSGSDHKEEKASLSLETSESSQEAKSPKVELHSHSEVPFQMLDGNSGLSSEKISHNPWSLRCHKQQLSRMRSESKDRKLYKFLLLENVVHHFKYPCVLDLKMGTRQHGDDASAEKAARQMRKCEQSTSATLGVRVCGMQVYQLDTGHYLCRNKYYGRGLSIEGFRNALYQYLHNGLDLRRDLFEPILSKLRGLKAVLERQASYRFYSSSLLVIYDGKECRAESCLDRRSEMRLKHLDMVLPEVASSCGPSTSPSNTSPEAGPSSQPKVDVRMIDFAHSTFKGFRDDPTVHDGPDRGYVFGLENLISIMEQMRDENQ
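ADP-Glo luminescence measures ADP made by human IP6K1 during a 2 h RT reaction with ATP/IP6 (mix at 1.3 mM/130 uM); top library doses 57.5 and 19.1 uM final.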
SNCA expr inhib = Primary qHTS assay for inhibitors of alpha-synuclein gene (SNCA) expression; AID 1671194, 2021; hit rate 0.17% among 140,000; HEK-293 SNCA-luciferase knock-in, luminescence, 24 h; Potency, µM (titrated, usually from 57.2 µM), for the others: top-dose activity change, negative = inhibition, most hits filed as inhibitors;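 note: potency is the fitted concentration of half-maximal effect; plate controls were DMSO cells for no effect and cell-free wells for full effect; nearly all actives have a fitted effect of over 45% in size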
SNCA viab count = GF-AFC viability counterscreen for inhibitors of alpha-synuclein gene (SNCA) expression; HEK-293-SNCA-luc viability, GF-AFC fluorescence, 24 h; Potency, µM (highest dose often 57.1 µM), inactives show at the top dose activity change, negative = cytotoxicity, usual class: cytotoxic; hit rate 0.12% among 150,000;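 note: potency is the fitted concentration of half-maximal effect; 0% = DMSO-treated cells and -100% = medium-only wells without cells; nearly all actives have a fitted effect of over 30% in size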
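Cytotoxicity counterscreen: after 24 h compound treatment of genome-edited SNCA-luciferase HEK-293 cells, live-cell protease substrate GF-AFC read by fluorescence after 30 min; activity scaled between DMSO (0%) and medium-only (-100%), curves Hill-fitted.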
KDM5B inh = Primary screen for KDM5B Histone Demethylases FDH-coupled qHTS; Lysine-specific demethylase 5B (Homo sapiens), Q9UGL1; KDM5B demethylase, FDH-coupled NADH fluorescence (FDH is formaldehyde dehydrogenase); Potency, µM (doses to about 57.7 µM), usual class: inhibitors; hit rate 2.6% among 220,000; AID 1347165, 2019; note: potency is the fitted concentration of half-maximal effect; 0% is about no effect; nearly all actives have a fitted effect of over 70% in size
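Here, H3K4me3 peptide (12.5 µM in substrate mix) is demethylated by KDM5BΔAP, 200 nM final, after 10 min compound exposure. Formaldehyde product is coupled through FDH (0.25 U/mL in mix) to NADH fluorescence; 30-min ΔRFU feeds dose-response curves.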
IP6K1 inh cnf = Confirmatory qHTS assay for small molecule inhibitors of Inositol hexaphosphate kinase 1 (IP6K1); recombinant IP6K1 kinase, ADP-Glo luminescence, 2 h; shares compounds with IP6K1 inh; hit rate 13% among 1,200; Potency, µM (titrated, usually from 49 µM), for the others: at the top dose activity change, negative = inhibition, usual class: inhibitors; note: potency is the fitted concentration of half-maximal effect; % is set by controls: 0 for no effect and ±100 for the full control effect; nearly all actives have a fitted effect of over 65% in size
The depositor's hits bear a star; i = inactive; ? = inconclusive; . = no result given; [ ] = dose if it differs, or a comment. A selection: hits, their analogues and other compounds. The true share with any hit is near 2.9%. Unless noted, calls come from the whole dose curve; as a rule, active = well fitted curve in the direction sought with a large enough effect; inconclusive = small, poorly fitted or top-dose-only effect, or another doubt; inactive = no such curve, though single readings can be large; an effect the other way counts as inactive or inconclusive.

SMILES	IP6K1 inh	SNCA expr inhib	SNCA viab count	KDM5B inh	IP6K1 inh cnf
CNc1nc(-c2ccc3c(N)n[nH]c3c2)cc(N2C[C@@H](C(=O)NC3CCCCC3)CC[C@@H]2C)n1	.	-3%	-30%	.	.
COCCN1Cc2ccc(NCc3ccccc3)nc2C(C)(C(=O)Nc2ccc(F)cc2)C1 (centres undefined)	8	?	-21%	?	.
Cc1ccccc1C(=O)NCCc1csc(-c2cccc(F)c2)n1	.	.	.	i	.
COc1ccc(Cl)cc1NC(=O)CN(C)S(=O)(=O)c1ccc(Br)s1	-26*	?	3%	i	29%
COc1ccc(-c2nc3c(c(SCC(=O)Nc4cccc(O)c4)n2)Cc2c(CO)cnc(C)c2O3)cc1	-29*	-8%	-22%	?	-3%
O=Cc1ccc(O)c(O)c1O	-33*	2%[25.6 µM]	10%[23.9 µM]	.	?
Cc1cc(-c2cnc3[nH]cc(CC(N)=O)c3c2)ccn1	-7	12%[87.6 µM]	12%[87.6 µM]	i	.
Cc1cc(C)c2oc(-c3ccc(C)c(NC(=O)/C=C/c4ccco4)c3)nc2c1	-36*	33%	-4%	?	?
Cc1[nH]c(C=C2C(=O)Nc3ccc(S(=O)(=O)Cc4c(Cl)cccc4Cl)cc32)c(C)c1C(=O)N1CCC[C@H]1CN1CCCC1	.	?	-17%	.	-11%
Cc1ccc(N2CC(c3noc(-c4ccncc4)n3)CC2=O)cc1 (centres undefined)	13	2%	11%	i	.
Cc1cc(C)cc(OC(=O)c2snnc2C)c1	-35*	-5%	3%	?	-12%
CC(c1ccc(-c2cc(N)ncn2)cc1)N1CCCCC1 (centres undefined)	12	-15%	7%	?	-2%
O=C(c1cccc(F)c1)N1CCN2C(=O)N(Cc3ccccc3)C(=O)[C@H]2C1	26	-12%[87.6 µM]	9%[87.6 µM]	i	.
COC(=O)c1ccccc1NC(=O)Cn1c(-c2ccc(F)cc2)nc(C)cc1=O	-9	0%	7%	?	.
Cc1ccc(C(=O)Nc2nc3nc(C)cc(=O)n3[nH]2)cc1	-27*	18%	0%	i	-18%
O=C(Cn1ccn2nc(-c3ccc(F)cc3)c(CO)c2c1=O)Nc1ccc(F)c(Cl)c1	9	-28%	-2%	?	.
CCOC(=O)N1CCN(Cc2nc3cc(NC(C)=O)ccc3n2C(C)C)CC1	-10	-22%	-11%	?	.
CCOC(=O)C(NC(=O)c1cc(OC)c(OC)c(OC)c1)C(=O)OCC	.	.	.	i	.
O=C(CCC1CCN(c2cc(NC3CC3)ncn2)CC1)Nc1ccccc1	15	?	11%	i	.
Cc1ccccc1Nc1nc(N)c(C(=O)c2ccccc2Cl)s1	-52*	-23%	?	i	3.3µM*
Cc1cccc(OC(=O)c2ccccc2Br)c1C	.	.	.	i	.
O=C(CCc1ccccc1)N1CCC2(CC1)CN(c1ncccn1)CC2CO (centres undefined)	18	-11%	6%	?	.
CC1=C(C(=O)OC(C)C)C(c2cccc([N+](=O)[O-])c2)C(C(=O)OC2CN(C(c3ccccc3)c3ccccc3)C2)=C(N)N1 (centres undefined)	1	-41%[25.6 µM]	-10%[23.9 µM]	.	0%
C#CCN1C(=O)S/C(=C/c2cn(CC=C)c3ccccc23)C1=O	.	.	.	i	.
COc1ccc(OC)c2[nH]c(C(=O)N3CCC(c4nnc5ccccn45)CC3)cc12	.	.	.	i	.
SMILES	IP6K1 inh	SNCA expr inhib	SNCA viab count	KDM5B inh	IP6K1 inh cnf
CCOc1ccccc1NC(=O)n1ncc2cc(Cl)ccc21	-37*	155%	1%	i	-6%
CCOC(=O)C1CCCN(C(=O)c2ccc3nc(-c4ccccn4)oc3c2)C1 (centres undefined)	14	32%	4%	.	.
COc1ccc(CCC(=O)NCc2ccc3c(c2)CCN3C(=O)c2ccc(Cl)cc2)cc1	-28*	1%	?	i	9%
O=C(N[C@@H]1CN(Cc2ccc3c(c2)CCO3)C[C@H]1CO)c1cnccn1	-14	-2%	1%	i	.
Cc1ccc(NC(=O)c2cc(S(=O)(=O)N3CCCc4ccccc43)ccc2F)cc1F	-29*	-19%	-1%	i	-9%
O=C(Nc1cc2cc[nH]c2cn1)c1ccccc1	-28*	1.5µM*	?	.	?
COCCN(C)C[C@@H]1CN(C(=O)c2ccc(-c3ccccc3)n2C)C[C@@H]1CO	-34*	133%	12%	i	-15%
O=C(Nc1cccc(S(=O)(=O)NC2CC2)c1)c1cccc2cccnc12	.	.	.	i	.
Cc1oc(-c2ccccc2)nc1C(=O)Nc1ccccn1	.	.	.	i	.
CCCCNC(=O)CN1CCN(c2ncc(NC(=O)c3ccc(Cl)cc3)cc2C(=O)O)CC1	-59*	28%	12%	?	?
CCC(C(=O)NCc1ccccc1OC)n1nc(C)n2c(cc3sccc32)c1=O (centres undefined)	-85*	-1%	-8%	i	5%
c1ccc(C2=Nn3c(nnc3-c3ccncc3)SC2)cc1	.	.	.	.	18%
NC(=O)c1cccc(CC2CCN(C(=O)c3ccnc(-n4cnnc4)c3)C2)c1 (centres undefined)	-27*	-10%	-2%	i	-5%
COc1ccc(NC(=O)NCC2Cn3cccc3CN2Cc2ccccc2)cc1 (centres undefined)	-21	3%	-7%	.	.
Cn1nc(C(=O)N2CC[C@@](C)(O)[C@@H](O)C2)cc1-c1cccs1	12	11%	3%	i	.
OCc1ccc(CN2CCC[C@H]2c2nc(-c3ccc(N4CCOCC4)nc3)no2)o1	2	-2%[87.6 µM]	-1%[87.6 µM]	?	.
O=C(c1ccc(-c2ncc3cnc(-c4cccc(F)c4)cn23)cc1)N1CC(O)C1	-29*	17%[87.6 µM]	3%[87.6 µM]	?	-14%
O=C(c1ccc(F)cc1)c1ccc(OCC(=O)N2CCc3ccccc32)cc1	.	.	.	i	.
Cc1cccc(-c2noc([C@@H]3Cc4nc[nH]c4CN3C(=O)Nc3cccc(F)c3)n2)c1	0	-26%[87.6 µM]	?	i	.
CC#CC(=O)Nc1ccc2ncnc(Nc3cccc(Br)c3)c2c1	2	.	?	.	.
CCOc1ccc(C2Cn3nnc(-c4nc(-c5ccsc5)no4)c3CO2)cc1 (centres undefined)	-27*	31%	-1%	25µM*	-14%
COc1cccc(-c2ccc(NC(=O)C3=C(C(=O)O)CCC3)c(F)c2)c1	-27*	105%	-10%	.	?
O=C(NC1CCCCC1)c1ccc(NC(=O)C2CC2)cc1	.	.	.	i	.
